An excerpt weighted towards active compounds, which were near 6.8% of everything screened.
C diff growth: C. difficile growth inhibition; growth activity, negative = inhibition, % at 16 µg/mL (by protocol); Clostridium difficile clinical isolate growth, OD600, 24 h; active compounds read low; 0.25% of 86,000 active;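 active = mean growth activity at or below -80% and every replicate also at or below -80%; inconclusive = mean at or below -80% but some replicate above -80%; inactive = mean growth activity above -80%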
Pf Dd2 inh: P. falciparum Dd2 growth inhibition. SYBR Green, 72 h; active compounds read low. activity change, % at 10 µM. 2.3% of 94,000 active. AID 1159554; in the data active = activity change below about -80%; inconclusive = no clear call, values can overlap the other calls
T cruzi growth-1: inhibitors of T. cruzi proliferation | 5.9% of 77,000 active | T. cruzi beta-gal in NIH3T3, GalScreen luminescence, 90 h | inhibition, % at 8.34 µM;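 active = mean inhibition above about 93%, with at least 55% of replicates each passing it, limit read from the data, passing the limit was not always enough; inconclusive = only one of those two conditions holds; inactive = neither condition holds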
T cruzi growth-2: Trypanosoma cruzi proliferation inhibition. inhibition, % at 8.35 µM. shares compounds with T cruzi growth-1. T. cruzi beta-gal in NIH3T3, GalScreen luminescence, 90 h. AID 651739. 72% of 5,600 active;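 active = mean replicate inhibition above about 95% and at least 55% of replicates individually reaching it, limit read from the data; inconclusive = only one of the two criteria is met; inactive = neither criterion is met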
T cruzi growth-3: blocks T. cruzi growth in NIH3T3 host cells; inhibition, % at 2.09 µM; AID 651740; shares compounds with T cruzi growth-1; T. cruzi beta-gal in NIH3T3, GalScreen luminescence, 90 h; 21% of 5,600 active;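 active = mean inhibition above about 95%, with at least 55% of replicates also reaching it, limit read from the data; inconclusive = meets just one of the two conditions; inactive = meets neither condition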
3T3 cytotox: cytotoxicity in mouse NIH/3T3 fibroblasts. shares compounds with T cruzi growth-1. NIH/3T3 viability, CellTiter-Glo ATP luminescence, 90 h. cytotoxicity (signal decrease), % at 8.35 µM. 14% of 5,600 active. AID 651742;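 active = mean signal decrease across replicates above about 35% based on untreated-well scatter, with enough replicates individually passing, limit read from the data; inconclusive = no rule stated though some were filed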
NIH3T3 tox 2: kills mouse NIH/3T3 fibroblasts. 56% of 5,600 active. inhibition, % at 24.9 µM. AID 651744. NIH/3T3 viability, CellTiter-Glo ATP luminescence, 90 h. shares compounds with T cruzi growth-1;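 active = mean loss of cell viability signal at or above a set limit, and enough replicates individually reaching it; inconclusive = meets only the mean limit or only the replicate share; inactive = meets neither condition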
Each line names hits and unclear results; the compound was inactive in the other large screens (follow-up assays come after a bar, where shown).

C[C@H](CO)N1C[C@H](C)[C@H](CN(C)S(=O)(=O)c2ccc(Cl)cc2)Oc2ccc(NC(=O)Nc3ccc(C(F)(F)F)cc3)cc2C1=O	none
COc1cccc(C#Cc2ccc3c(c2)O[C@H](CN(C)S(=O)(=O)c2ccccc2F)[C@@H](C)CN([C@H](C)CO)S3(=O)=O)c1	T cruzi growth-1 127 | T cruzi growth-2 109 | T cruzi growth-3 115 | 3T3 cytotox inactive | NIH3T3 tox 2 42
Cc1ccc(-c2ccc3c(c2)O[C@@H](CN(C)C(=O)C2CC2)[C@@H](C)CN([C@@H](C)CO)S3(=O)=O)cc1	none (no result: C diff growth)
C[C@@H]1CN([C@H](C)CO)C(=O)c2cc(NC(=O)C3CCCCC3)ccc2O[C@@H](C)CCCCO[C@H]1CN(C)Cc1ccccc1	none
C[C@H](CO)N1C[C@H](C)[C@@H](CN(C)Cc2cccnc2)Oc2cc(-c3ccccc3F)ccc2S1(=O)=O	none
CN(C)C(=O)c1cccc(-c2ccc3c(c2)[C@@H]2[C@@H](CCN2C(=O)c2ccccc2F)[C@H](CO)N3)c1	T cruzi growth-1 101.3 | T cruzi growth-2 100.7 | T cruzi growth-3 inactive | 3T3 cytotox inactive | NIH3T3 tox 2 inactive
C[C@H](CO)N1C[C@H](C)[C@@H](CN(C)Cc2ccccc2)OCCCC[C@H](C)Oc2ccc(NC(=O)c3ccccc3)cc2C1=O	none
CCCNC(=O)N1[C@@H](C#N)[C@@H](c2ccc(C3=CCCCC3)cc2)[C@@H]1CO	none
C[C@H](CO)N1C[C@H](C)[C@@H](CN(C)C(=O)NC2CCCCC2)OCCCC[C@H](C)Oc2ccc(NC(=O)Nc3ccc(F)cc3)cc2C1=O	T cruzi growth-1 105 | T cruzi growth-2 103 | T cruzi growth-3 inactive | 3T3 cytotox inactive | NIH3T3 tox 2 inactive
COc1ccc(NC(=O)N(C)C[C@@H]2Oc3ncc(-c4ccc(OC)cc4)cc3C(=O)N([C@H](C)CO)C[C@@H]2C)cc1	none (no result: C diff growth)
N#Cc1cccc(-c2ccc3c(c2)[C@@H]2[C@@H](CCN2C(=O)c2ccncc2)[C@H](CO)N3)c1	none
C[C@H]1CN([C@@H](C)CO)C(=O)c2cc(/C=C/c3ccccc3)cnc2O[C@@H]1CN(C)Cc1ccccc1	T cruzi growth-1 106 | T cruzi growth-2 109 | T cruzi growth-3 inactive | 3T3 cytotox inactive | NIH3T3 tox 2 103
CC(C)C#Cc1ccc([C@H]2[C@@H](CO)N(C(=O)C3CCOCC3)[C@H]2C#N)cc1	T cruzi growth-1 98 | T cruzi growth-2 106 | T cruzi growth-3 inactive | 3T3 cytotox inactive | NIH3T3 tox 2 inactive
Cc1ccccc1-c1ccc([C@@H]2[C@@H](CO)N3C(=O)CN(C(=O)Cc4ccccn4)C[C@@H]23)cc1	none (no result: T cruzi growth-1)
C[C@H](CO)N1C[C@H](C)[C@H](CN(C)C(=O)Nc2cccc(C(F)(F)F)c2)OCc2ccccc2-c2c(n(C)c3ccccc23)C1=O	none (no result: T cruzi growth-1)
O=C(C[C@H]1CC[C@@H](NC(=O)c2ccccc2)[C@@H](CO)O1)Nc1ccc(-c2ccccc2)cc1	none (no result: C diff growth)
Cc1noc(C)c1S(=O)(=O)Nc1ccc2c(c1)C(=O)N([C@@H](C)CO)C[C@@H](C)[C@@H](CN(C)Cc1ccc(C(F)(F)F)cc1)OCCCC[C@@H](C)O2	T cruzi growth-1 99.0 (no result: C diff growth) | T cruzi growth-2 inactive | T cruzi growth-3 111.7 | 3T3 cytotox inactive | NIH3T3 tox 2 105.6
Cc1noc(C)c1NC(=O)Nc1ccc2c(c1)C(=O)N(C)[C@H]1CC[C@@H](CC(=O)N[C@H]3CCN(Cc4ccccc4)C3)O[C@H]1CO2	T cruzi growth-1 117.0 | T cruzi growth-2 inactive | T cruzi growth-3 inactive | 3T3 cytotox inactive | NIH3T3 tox 2 inactive
O=C(C1CCC1)N1C[C@@H]2N[C@H](C1)C2c1ccc(-c2ccncc2)cc1 (stereo partly drawn)	none (no result: T cruzi growth-1)
C[C@H]1CCCCO[C@H](CN(C)C(=O)C2CCCCC2)[C@@H](C)CN([C@@H](C)CO)C(=O)c2cc(NC(=O)Nc3cccc4ccccc34)ccc2O1	T cruzi growth-1 inconclusive | T cruzi growth-2 98.1 | T cruzi growth-3 103.6 | 3T3 cytotox inactive | NIH3T3 tox 2 inactive
C[C@H](CO)N1C[C@H](C)[C@H](CN(C)S(=O)(=O)c2ccc(F)cc2)Oc2c(NC(=O)Nc3ccc(C(F)(F)F)cc3)cccc2C1=O	none
Cc1cc(C(=O)Nc2cccc3c2O[C@@H](CN(C)Cc2ccc(C(=O)Nc4ccccc4N)cc2)[C@@H](C)CN([C@H](C)CO)C3=O)n(C)n1	Pf Dd2 inh -85, T cruzi growth-1 106 | T cruzi growth-2 104 | T cruzi growth-3 98 | 3T3 cytotox inactive | NIH3T3 tox 2 inactive
CC(=O)N1CCCCN2[C@H](CO)[C@@H](c3ccc(-c4cccc(C)c4)cc3)[C@@H]2C1	none
O=C(Nc1ccc(C(F)(F)F)cc1)Nc1ccc2c(c1)[C@H]1C[C@H](CC(=O)N3CCc4ccccc4C3)O[C@@H](CO)[C@H]1O2	T cruzi growth-1 141 | T cruzi growth-2 96 | T cruzi growth-3 inactive | 3T3 cytotox inactive | NIH3T3 tox 2 103
C[C@@H]1CN([C@H](C)CO)C(=O)c2cc(C#Cc3ccccc3F)cnc2O[C@H]1CN(C)S(C)(=O)=O	none (no result: C diff growth)
CC(C)C#Cc1ccc([C@H]2[C@@H](C#N)N(C(=O)C3CC3)[C@H]2CO)cc1	none
C[C@@H]1CN([C@H](C)CO)S(=O)(=O)c2ccc(C#CC(C)(C)O)cc2O[C@@H]1CN(C)C(=O)C1CCCCC1	none
O=C(NC[C@@H]1CC[C@@H]2[C@@H](CN2C(=O)NC2CCCC2)O1)c1ccc2c(c1)OCO2	none (no result: T cruzi growth-1)
COc1cccc(-c2cnc3c(c2)C(=O)N([C@H](C)CO)C[C@H](C)[C@H](CN(C)Cc2cccc(C(F)(F)F)c2)O3)c1	T cruzi growth-1 inconclusive | T cruzi growth-2 107 | T cruzi growth-3 inactive | 3T3 cytotox inactive | NIH3T3 tox 2 61
CO[C@H]1CN(C)C(=O)c2cc(NS(=O)(=O)c3cn(C)cn3)ccc2OC[C@@H](C)N(C)C[C@@H]1C	none
CC(C)C#Cc1ccc2c(c1)O[C@@H](CN(C)CC1CCCC1)[C@H](C)CN([C@@H](C)CO)S2(=O)=O	T cruzi growth-1 92 | T cruzi growth-2 105 | T cruzi growth-3 inactive | 3T3 cytotox 41 | NIH3T3 tox 2 103
C[C@@H]1CCCCO[C@H](CN(C)Cc2ccccc2)[C@@H](C)CN([C@@H](C)CO)C(=O)c2cc(NC(=O)CCCCCC(=O)Nc3ccccc3N)ccc2O1	none
COc1ccc(NC(=O)N2CCCCN3[C@H](CO)[C@H](c4ccc(C#CCC(C)C)cc4)[C@H]3C2)cc1	none
C[C@H](CO)N1C[C@H](C)[C@@H](CN(C)C(=O)Nc2cccc3ccccc23)OCCCC[C@H](C)Oc2ccc(NC(=O)Nc3cccc4ccccc34)cc2C1=O	none (no result: C diff growth)
COc1ccc(-c2ccc3c(c2)[C@H]2[C@H](CCN2C(=O)Cc2ccncc2)[C@H](CO)N3)cc1	none
Cc1ccccc1S(=O)(=O)N1CCCCN2[C@H](CO)[C@@H](c3ccc(-c4cccnc4)cc3)[C@H]2C1	none
COCC#Cc1cnc2c(c1)C(=O)N([C@H](C)CO)C[C@@H](C)[C@@H](CN(C)Cc1ccc(-c3ccccc3)cc1)O2	none

Screening data: PubChem, Broad Institute
